Measurements taken from PubChem BioAssay (NCI).
Compounds without any hit were thinned out: in the full panel of roughly 79,000, 15% have a hit. Unmarked numbers belong to inactive results. The source made the active and inactive calls. Cut-off read from the data, not from the text of the source: active = growth inhibition above about 70%; inactive = the rest.

Columns and labels:
[1] = NCI Yeast Anticancer Drug Screen. Data for the rad50 strain (AID 155);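 note: 0% = growth of vehicle-only cultures of the same strain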; conditions: S. cerevisiae rad50 strain growth inhibition; at 50.0 µM; hits give high values
Outline: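 Growth of the mutant yeast was measured after compound exposure and referenced to vehicle-treated cultures.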

[2] = NCI Yeast Anticancer Drug Screen. Data for the mec2-1 strain (AID 157); conditions: S. cerevisiae mec2-1 strain, at 50.0 µM, hits give high values
Outline: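 Cells of the genetically defined mec2-1 yeast strain are incubated with test compound. Inhibition of growth is calculated against vehicle-treated controls.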

[3] = NCI Yeast Anticancer Drug Screen. Data for the sgs1 mgt1 strain (AID 161);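 note: 0% = growth of cultures given vehicle only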; conditions: S. cerevisiae sgs1 mgt1 strain, at 50.0 µM, hits give high values
Outline: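 Inhibition of yeast growth, normalised to vehicle-treated controls, is reported for a strain bearing genetic alterations in DNA damage repair.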

[4] = NCI Yeast Anticancer Drug Screen. Data for the cln2 rad14 strain (AID 165);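 note: 0% = growth equal to vehicle treated cultures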; conditions: S. cerevisiae cln2 rad14 strain, at 50.0 µM, hits give high values
Outline: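 The screen exposed genetically defined yeast (cln2 rad14) to test compounds and scored growth inhibition relative to vehicle-treated controls.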

[5] = NCI Yeast Anticancer Drug Screen. Data for the bub3 strain (AID 167); conditions: S. cerevisiae bub3 mutant strain, at 50.0 µM, hits give high values
Outline: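 Whole-cell yeast assay. The mutant strain was incubated with compounds, and growth inhibition was determined by comparison with vehicle-treated cells.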

[6] = NCI Yeast Anticancer Drug Screen. Data for the mlh1 rad18 strain (AID 175); conditions: S. cerevisiae mlh1 rad18 strain growth inhibition; at 50.0 µM; hits give high values
Outline: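 Compound-treated yeast growth, normalised to vehicle controls. Strain bears defined DNA repair mutations.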

Compound | growth inhibition [1] | growth inhibition [2] | growth inhibition [3] | growth inhibition [4] | growth inhibition [5] | growth inhibition [6]
O=[N+]([O-])c1ccc(OCC#CCOc2ccc([N+](=O)[O-])c(C(F)(F)F)c2)cc1C(F)(F)F | 31.4% | -13.6% | -0.2% | 4.65% | -2.3% | -3.75%
CCCCCCCCCCCCCCCCCCCCCCCCC(O)C(=O)O (configuration not stated) (tested in a mixture with another compound) | -33% | -31.4% | -2.4% | -23.2% | 7.7% | -0.45%
Cc1cc(-c2ccccc2)nc(Nc2cc3ccccc3[nH]2)n1 | -8.6% | 13.2% | -17.6% | 0.05% | -4.25% | 0.4%
CCCc1nc(N)nc(C(=O)Nc2cccc(C(F)(F)F)c2)c1CC | -15.2% | -19.4% | 5.1% | 4.05% | 2.15% | -8.25%
Oc1ccc(O)c(-c2ccccc2)c1 | 61.5% | 36.2% | 53.2% | 51% | 33.6% | 44%
COC(=O)C(=O)C(C(=O)C(=O)Nc1cc(C)ccc1C)c1nc2ccccc2[nH]c1=O (configuration not stated) | 13% | -11.9% | 14.4% | 21.1% | -13.7% | 9.4%
Cc1ccccc1NC(=O)/C(C#N)=N\Nc1nc[nH]c1C(N)=O | -33.7% | -22.6% | -11.8% | 6.2% | -45.9% | 13.1%
N=C(N)SCCC(=O)CCSC(=N)N | 27.9% | 18.6% | 33.6% | 32.2% | 15.6% | -2.75%
COC(=O)C(S)(NC(C)=O)C(C)C (configuration not stated) | 0.2% | -10.5% | -1.25% | -30.4% | -18.8% | 16.1%
COC1OC(CO)C(O)C(OC(C)=O)C1NC(=O)N(CCCl)N=O (configuration not stated) | -4.9% | -13.4% | -6.2% | 7.4% | -7.65% | -8.75%
CSc1nc2c(nnn2C2OCC(O)C(O)C2O)c(=O)[nH]1 (configuration not stated) | -10.7% | -0.5% | -11.9% | -4.3% | -6.1% | 6.4%
CCOC(=O)C1CN(CCCN2CC(C(=O)OCC)C(=O)C2=O)C(=O)C1=O (configuration not stated) | 9.9% | 7.25% | 3.5% | 24.1% | 9.95% | -3.95%
CC(=O)CC(=O)c1ccc(Cl)cc1 | -28.4% | -11.4% | -10.8% | -13.6% | -4.1% | -0.25%
O=c1cc(-c2cccs2)ss1 | 18.4% | 5.25% | -0.65% | -34.6% | 13.8% | 25%
CCCCC/C(C)=N\NC(N)=S | 15.6% | -6.15% | -15.9% | 1.85% | 19.8% | -2.5%
Cc1ccc(NC(=O)/C=C/c2ccccc2)cc1Cl | 2% | 14.2% | 8.15% | -5.5% | 27.4% | 16.1%
C=C(Br)CNC(=O)c1ccccc1 | 7.5% | -3.45% | -1.35% | -39.4% | 21.4% | 5.2%
O=C1c2cccc([N+](=O)[O-])c2C(=O)N1c1ncn[nH]1 | -5.9% | -2.15% | -21.9% | -6.8% | -43.4% | 0.15%
CCOC(=O)c1ccc(N2C(=O)C(Cl)(c3ccccc3)C2c2ccco2)cc1 (configuration not stated) | 16.2% | 9.85% | -1.65% | 9.1% | 12.4% | 10.5%
O=[N+]([O-])c1ccc(/C=N/C(/N=C/c2ccc([N+](=O)[O-])cc2)c2ccc([N+](=O)[O-])cc2)cc1 | 8.05% | -6.25% | 6.35% | 1.55% | -4.05% | 23.9%
Cc1csc2nc(-c3ccco3)nn12 | -3.2% | -23.9% | 4.55% | 15.9% | -13.3% | 4.35%

Compound | growth inhibition [1] | growth inhibition [2] | growth inhibition [3] | growth inhibition [4] | growth inhibition [5] | growth inhibition [6]
CC1(C)OC2COC(c3[nH]nc(C(N)=O)c3C(=O)N=[N+]=[N-])C2O1 (configuration not stated) | -11.3% | -1.35% | -12.1% | 4.35% | 7.85% | -9.95%
CCOCC/C(=N\Nc1ccc([N+](=O)[O-])cc1[N+](=O)[O-])c1ccccc1 | 19.8% | 5.85% | 11.2% | 19.6% | 30% | 9.55%
CCCCOc1ccc([N+](=O)[O-])cn1 | 20.8% | -14.6% | 3.15% | 26.1% | -7.6% | 9.15%
CC(C)C(=O)OC1CCCCC1Cc1ccccn1 (configuration not stated) | 21.1% | -3.25% | 29.1% | -17% | 24.1% | -6.8%
NOCc1ccc(OCc2ccccc2)cc1 | 5.75% | 7.3% | -6.7% | -18.8% | -2.4% | -11.5%
Nc1ccc(F)cc1 | -22.1% | -1.5% | -15.4% | -19.6% | -3.05% | -31.9%
CCCCNC(=O)C(C)S(=O)(=O)c1ccc(C)cc1 (configuration not stated) | 6.6% | 16.4% | -17.3% | -21.7% | -2% | 11.8%
Oc1cc2c(c3c(O)c4ccccc4c(O)c13)=NC1CCCCC1N=2 (configuration not stated) | 6.25% | 9.6% | 20.6% | 7.6% | 15.3% | 40%
COC(=O)/C=C(C)/C=C/c1cc(C(C)=O)c(C)o1 | -2.25% | -2.95% | 7.85% | -12.3% | 29.6% | -7.05%
O=P(Nc1cccc(Cl)c1)(Nc1cccc(Cl)c1)c1ccccc1 | 96.8% (active) | 74.1% (active) | 96.9% (active) | 76.7% (active) | 85.3% (active) | 95.8% (active)
CC(=O)CC(=O)Nc1ccccc1[N+](=O)[O-] | -7.05% | -24.4% | -0.65% | 15.9% | 7.05% | -9.65%
O=C([O-])c1ccc2c(c1)-c1nc-2nc2[n-]c(nc3nc(nc4[n-]c(n1)c1ccc(C(=O)[O-])cc41)-c1ccc(C(=O)[O-])cc1-3)c1ccc(C(=O)[O-])cc21.[Gd+3].[K+] | -12.8% | -11.1% | -11.8% | 23.6% | 18% | -12.1%
CC(C)SC1SCC2C(=O)N(C)C3(CC3C)C(=O)OCC(NC(=O)c3nc4ccccc4cc3O)C(=O)NC(C)C(=O)N(C)C1C(=O)N(C)C1(CC1C)C(=O)OCC(NC(=O)c1nc3ccccc3cc1O)C(=O)NC(C)C(=O)N2C (configuration not stated) | 70.4% (active) | 68% | 78% (active) | 73.8% (active) | 78.8% (active) | 81.2% (active)
CCCCOC1NC(=O)NC(=O)C1(F)C(=O)OCC (configuration not stated) | 4% | -9.75% | 5.45% | 9.4% | -9.55% | -0.85%
CC(C)OCCOCCO | 7.65% | -10.5% | -4.85% | -24.9% | 10.1% | -1.2%
CC(=O)c1cc(CC2Cc3cc4c(cc3C2=O)CCC4)cc2c1CCC2 (configuration not stated) | -37.5% | -36.1% | -14.2% | 9% | -6.45% | -4.85%
CCCCCCC/C=N/Nc1ccc([N+](=O)[O-])cc1[N+](=O)[O-] | -3.3% | -16.1% | -5.55% | -23.9% | 1.4% | 12.9%
CCOC(=O)c1nnn(Cc2ccccc2)c1N | -2.1% | -7.35% | 3.75% | 26.1% | 1.7% | -9.35%
CCCCCCCS(=O)(=O)CCCCC(=O)O | -17.4% | -5.85% | -7% | -3.35% | 6.7% | -9.5%
C[S+](C)N(c1ccccc1)C(C)(C)C | -10.1% | -8.2% | -0.45% | -17.4% | -22.7% | -6.1%
NC(=O)C(=O)N/N=C1/c2ccccc2CC1C1(O)C(=O)Nc2c(Cl)cc(Cl)cc21 (configuration not stated) | 50.4% | 30.9% | 38.5% | 16.6% | 3.55% | 44.2%
